High-throughput results as filed in PubChem.
Hits are enriched below; roughly 12% of the tested compounds scored in any of these assays.
HP1b binding inh: HP1-beta chromodomain-methylated histone interaction inhibition. P83916. AlphaScreen HP1-beta / biotin-H3K9me3 peptide binding. Potency, µM (highest dose often 114 µM), most hits filed as inhibitors. hit rate 0.56% among 390,000. AID 540317; note: nearly all actives have a fitted effect of over 70% in size
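HP1-beta protein (50 nM final) preincubated 30 min at room temperature with biotinylated H3(1-18)K9me3 peptide (50 nM) in PBS pH 7.4, 0.01% Tween-20, then compound added for 30 min. AlphaScreen streptavidin donor/nickel chelate acceptor beads (10 ug/mL final), 30 min dark, luminescence read.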
BAZ2B inh: BAZ2B (human) inhibition | Q9UIF8 | AlphaScreen BAZ2B-H3K14Ac peptide displacement | Potency, µM (top dose mostly 114 µM), actives largely listed as inhibitors | hit rate 4.4% among 360,000; note: nearly all actives have a fitted effect of over 60% in size
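Inhibition is scored as reduced AlphaScreen emission. The BAZ2B/b-H3(5-23)K14Ac complex (50 nM each) in PBS pH 7.4, 0.01% Tween-20 meets compound (up to 110 uM) for 30 min at RT before bead addition.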
JMJD2A Tudor: inhibitors of human JMJD2A Tudor domain; hit rate 4.4% among 390,000; AlphaScreen JMJD2A-Tudor / H3K4me3 peptide binding; Potency, µM (top dose mostly 114 µM), actives largely listed as inhibitors; O75164; note: nearly all actives have a fitted effect of over 50% in size
Target sequence (O75164 whole entry, looked up, the tested form may be a part): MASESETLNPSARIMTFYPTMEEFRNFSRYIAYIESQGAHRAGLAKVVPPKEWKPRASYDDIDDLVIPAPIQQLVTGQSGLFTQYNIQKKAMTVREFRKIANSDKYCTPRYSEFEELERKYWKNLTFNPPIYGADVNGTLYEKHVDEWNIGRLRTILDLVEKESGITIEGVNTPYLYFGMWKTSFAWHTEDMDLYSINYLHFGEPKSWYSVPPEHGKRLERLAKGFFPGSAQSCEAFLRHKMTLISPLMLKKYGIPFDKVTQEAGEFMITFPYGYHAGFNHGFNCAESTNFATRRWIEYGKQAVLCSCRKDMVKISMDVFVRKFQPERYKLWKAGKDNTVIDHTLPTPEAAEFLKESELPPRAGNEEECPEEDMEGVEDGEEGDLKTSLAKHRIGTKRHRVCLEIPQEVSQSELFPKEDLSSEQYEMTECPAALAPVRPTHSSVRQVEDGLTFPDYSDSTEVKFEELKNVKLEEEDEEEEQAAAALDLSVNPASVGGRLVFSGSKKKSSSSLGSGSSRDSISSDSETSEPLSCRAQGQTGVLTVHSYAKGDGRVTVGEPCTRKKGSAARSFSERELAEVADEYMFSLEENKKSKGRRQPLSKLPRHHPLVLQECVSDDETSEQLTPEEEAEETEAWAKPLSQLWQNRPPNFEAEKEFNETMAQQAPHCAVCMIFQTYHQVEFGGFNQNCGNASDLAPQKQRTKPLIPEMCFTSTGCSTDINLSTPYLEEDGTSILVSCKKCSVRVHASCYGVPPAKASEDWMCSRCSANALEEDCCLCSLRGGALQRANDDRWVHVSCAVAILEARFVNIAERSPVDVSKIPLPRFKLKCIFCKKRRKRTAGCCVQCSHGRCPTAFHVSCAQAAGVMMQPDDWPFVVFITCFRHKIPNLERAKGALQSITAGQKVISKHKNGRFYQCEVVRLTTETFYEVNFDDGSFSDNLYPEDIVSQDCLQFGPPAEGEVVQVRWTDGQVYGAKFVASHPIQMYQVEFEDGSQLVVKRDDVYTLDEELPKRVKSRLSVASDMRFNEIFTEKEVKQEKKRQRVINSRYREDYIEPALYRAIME
G9a inh: inhibitors of human histone lysine methyltransferase G9a; G9a H3K9 monomethylation, AlphaScreen, 2 h; Potency, µM (series often up to 102 µM), most hits filed as inhibitors; hit rate 8.8% among 350,000; AID 504332; note: nearly all actives have a fitted effect of over 75% in size
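Quantitative HTS format: methyltransferase activity on a biotin-tagged H3K9 peptide is measured by AlphaScreen, using a rabbit anti-monomethyl-H3K9 antibody with streptavidin donor and anti-IgG acceptor beads. Final levels are 20 nM enzyme, 500 nM peptide, 20 uM SAM; 2 h RT.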
PLK1 PBD block: blocks phosphopeptide binding to human PLK1 polo-box domain | P53350 | Plk1 PBD binding of FITC phosphopeptide, fluorescence polarization | Potency, µM, actives largely listed as inhibitors | hit rate 2.8% among 360,000; note: series mostly up to about 57 µM; nearly all actives have a fitted effect of over 65% in size
Sfp inh: blocks B. subtilis Sfp PPTase activity. Q9F4F7. Biochemical Sfp PPTase activity, qHTS. Potency, µM, usual class: inhibitors. hit rate 3.5% among 310,000;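 note: the enzyme is Sfp with the accession as filed and its product quenches rhodamine fluorescence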
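Compounds were incubated with enzyme (final 15 nM) for 15 min at room temperature before substrate addition started the reaction. Fluorescence at 525 nm excitation, 598 nm emission was recorded immediately and after 30 minutes.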
Of the large screens only hits and unclear results are named; the others gave an inactive call; ! = a repeat was not active. Calls come from the whole dose curve; as a rule, active = well fitted curve in the direction sought with a large enough effect; inconclusive = small, poorly fitted or top-dose-only effect, or another doubt; inactive = no such curve, though single readings can be large; an effect the other way counts as inactive or inconclusive.

O=C(O)CCCNC(=O)/C=C/c1ccco1	HP1b binding inh 35µM, BAZ2B inh 13µM, JMJD2A Tudor 7.9µM, PLK1 PBD block inconclusive, Sfp inh 13µM (no result: G9a inh)
Cc1nc(-c2ccc(S(=O)(=O)Oc3ccccc3Cl)s2)cs1	none
O=C(NNC(=S)Nc1cccc(Cl)c1)c1ccccc1	G9a inh 35µM
CCOC(=O)C1=C(C)N=c2s/c(=C\c3ccc(C(=O)O)cc3)c(=O)n2C1c1ccc(OC)cc1OC (centres undefined)	none (no result: BAZ2B inh, G9a inh, Sfp inh)
O=C(Cn1nnc(-c2ccc(Cl)cc2)n1)NCC1CCCCC1	none
Cc1cc(C)nc(NS(=O)(=O)c2ccc(NC(=O)C3(c4ccc([N+](=O)[O-])cc4)CCCC3)cc2)n1	G9a inh inconclusive
O=C(Nn1c(COc2ccccc2)nc2ccccc2c1=O)C(Cl)(Cl)Cl	G9a inh 50µM
Cc1ccc(/C=N/N2C(=O)C3C(C2=O)C2C=CC3C23CC3)o1 (centres undefined)	none
COc1ccc(CN(C)Cc2c(O)ccc3cc(Br)ccc23)cc1OC	BAZ2B inh inconclusive, G9a inh 25.1µM, PLK1 PBD block inconclusive
Cc1ccc(C)c(N2CCN(C3=C(c4ccccc4)C(=O)c4ccccc43)CC2)c1	HP1b binding inh inconclusive, BAZ2B inh inconclusive, JMJD2A Tudor 2.5µM, G9a inh 3.2µM (no result: PLK1 PBD block, Sfp inh)
O=C(O)CCCN1C(=O)/C(=C\c2ccco2)SC1=S	HP1b binding inh inconclusive, BAZ2B inh inconclusive, JMJD2A Tudor 79µM, G9a inh 45µM, Sfp inh 18µM
O=C(NC1CCCCCC1)C1c2ccccc2C(=O)N1C1CC1 (centres undefined)	G9a inh 8.9µM
Cc1ccc(S(=O)(=O)N2CCN(CC(=O)NCC3(N4CCOCC4)CCCCC3)CC2)cc1	G9a inh 45µM (no result: Sfp inh)
CCc1ccc(CN(Cc2ccco2)c2cnc(S(C)(=O)=O)nc2C(=O)Nc2ccc(C)c(Cl)c2)cc1	none (no result: PLK1 PBD block, Sfp inh)
COc1ccc(C(=O)CSc2ccc(-c3ccccc3)nn2)cc1	none
c1ccc(-c2nnc3sc(-c4csc5c4CCCC5)nn23)cc1	HP1b binding inh inconclusive, JMJD2A Tudor inconclusive, G9a inh 5.01µM, PLK1 PBD block 10.6µM, Sfp inh 6.31µM
CC(=O)C1=C(C)Nc2ncnn2C1c1ccccc1 (centres undefined)	none
O=C(Nc1ccc2c(c1)OCO2)c1ccc(CO)cc1	none (no result: Sfp inh)
OC(COc1ccc(Cl)cc1)CN1CCN(c2ccccn2)CC1 (centres undefined)	none (no result: BAZ2B inh, G9a inh, Sfp inh)
CN(C)/C=N/c1ncn(-c2ncc(C(F)(F)F)cc2Cl)n1	none
CCOC(=O)c1ccc(NC(=O)Cn2cc(C(=O)c3ccc(Cl)cc3)c(=O)c3ccc(C)nc32)cc1	none (no result: PLK1 PBD block, Sfp inh)
C/C(=N\Nc1ncnc2sc(C)c(C)c12)c1ccccn1	BAZ2B inh 7.1µM, JMJD2A Tudor 32µM, G9a inh 25µM
O=C(Nc1ccccc1-c1ccccc1)c1ccc(NC(=O)c2ccco2)cc1	none
CCc1cccc(OCCCCNCCCOC)c1	HP1b binding inh inconclusive, BAZ2B inh inconclusive, JMJD2A Tudor 6.3µM, G9a inh 13µM, Sfp inh inconclusive
CCOc1ccc(NCc2cc3c(C(C)(C)C)nn(-c4ccccc4)c3[nH]c2=O)cc1	HP1b binding inh inconclusive, BAZ2B inh 22µM, JMJD2A Tudor 50µM, G9a inh 40µM
CCNC(=S)N1CCC(C(=O)c2ccc(F)cc2)CC1	none (no result: HP1b binding inh, BAZ2B inh, JMJD2A Tudor, G9a inh, Sfp inh)
N#C/C(=C(/O)COC(=O)c1ccc(C#N)cc1)c1nc2ccccc2s1	BAZ2B inh inconclusive, JMJD2A Tudor inconclusive, G9a inh inconclusive, PLK1 PBD block inconclusive, Sfp inh 50µM
Cc1cc(=O)c2c(O)cc(O)c(C)c2o1	none (no result: HP1b binding inh, BAZ2B inh, JMJD2A Tudor, PLK1 PBD block)
Cc1nc2c(=O)n(-c3ccc(F)cc3F)nc(C)c2s1	none
Cc1ccc2c(c1)C(=O)[C@@]1(O)CCN(c3ccccc3)C1=N2	none (no result: HP1b binding inh, BAZ2B inh, JMJD2A Tudor, G9a inh, PLK1 PBD block)
COc1ccccc1-c1cncnc1NCCNC(C)=O	Sfp inh 79µM (no result: HP1b binding inh, BAZ2B inh, JMJD2A Tudor, PLK1 PBD block)
CC(C)(C)C(=O)Nc1ccc2c(c1)OCCOCCOc1cc(NC(=O)C(C)(C)C)ccc1OCCOCCO2	none
O=C(CCn1nc(-c2ccccc2)ccc1=O)NCCCN1CCCCCC1	BAZ2B inh 79µM, JMJD2A Tudor inconclusive (no result: G9a inh)
COc1ccc(C(=O)n2nnc3ccccc32)cc1OC	G9a inh 45µM, PLK1 PBD block 9.5µM
Cc1cc(C)nc(/N=C(\NC(=O)C(C)(C)C)Nc2ccc(F)cc2)n1	G9a inh 45µM
Cc1sc2nc(CC(=O)N3CCCC3)[nH]c(=O)c2c1C	G9a inh 28µM, PLK1 PBD block inconclusive, Sfp inh inconclusive
COc1ccc2nc(N3CCCC3)[nH]c2c1	G9a inh 5.6µM
COC(=O)c1ccc(-n2cc(-c3ccc(OC)cc3)[nH]c2=S)cc1	G9a inh 1.12µM, PLK1 PBD block 6.7µM
CC(C)(C)Nc1cccccc1=O	G9a inh 45µM
Cc1ccc(N(CC(O)Cn2c3ccccc3c3ccccc32)S(C)(=O)=O)cc1 (centres undefined)	none
O=C(CN1CCN(c2ccc(O)cc2)CC1)N1CCc2ccccc21	HP1b binding inh inconclusive, JMJD2A Tudor 79µM, G9a inh 10µM, Sfp inh 40µM
COc1ccc(CNC(=O)CN2C(=O)COc3ccc(S(=O)(=O)Nc4ccccc4)cc32)cc1	none (no result: PLK1 PBD block, Sfp inh)
COC(=O)c1ccc(NC(=O)CSc2ccccc2)cc1	HP1b binding inh inconclusive, JMJD2A Tudor 32µM, PLK1 PBD block 21µM
CSc1nnc(SCC#N)s1	none
CC1C(=NO)C(C)C(c2ccc(N(C)C)cc2)NC1c1ccc(N(C)C)cc1 (centres undefined)	BAZ2B inh 40µM
O=c1/c(=C/c2ccc(O)cc2)sc2n1CCCN=2	G9a inh inconclusive
CCOc1ccc(Br)cc1CNc1ccc2c(c1)OCCO2	HP1b binding inh 50µM, BAZ2B inh 25µM, JMJD2A Tudor 28µM
Cc1ccc(S(=O)(=O)N/N=C\c2cccnc2)cc1	none
CC(C)c1ccc(S(=O)(=O)N2CCN(C(=O)Cc3ccsc3)CC2)cc1	G9a inh inconclusive (no result: Sfp inh)
Clc1ccccc1CSc1cnnc2ccccc12	none (no result: BAZ2B inh, G9a inh, Sfp inh)
